Records with an inconclusive call do not appear. Where a call stands in place of a potency, no number is given. Activity calls are given as the source filed them. Unless noted, calls follow the shape of the dose curve; as a rule, active = well fitted curve in the direction sought with a large enough effect in the repeat runs; inconclusive = weak or mixed curves; inactive = no such curve, though single readings can be large; an effect the other way counts as inactive or inconclusive.
Key:
[1] = molecular target: Aryl hydrocarbon receptor (Homo sapiens) (UniProt P35869); experiment: qHTS assay to identify small molecule that activate the aryl hydrocarbon receptor (AhR) signaling pathway (AID 743085); also: nearly all actives have a fitted effect of over 15% in size; also: potency is read from the fitted curve at half-maximal effect;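 as to activation: HG2L7.5c1 human HepG2 liver cells with stably integrated DRE-driven firefly reporter; series mostly up to about 70 µM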
In short: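 Luminescence (ONE-Glo) from a dioxin-responsive-element luciferase reporter in HG2L7.5c1 HepG2 cells after 24 hr compound exposure at 37C; viability measured by CellTiter-Fluor fluorescence beforehand.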

[2] = qHTS assay to identify small molecule antagonists of the peroxisome proliferator-activated receptor gamma (PPARg) signaling pathway - cell viability counter screen (AID 743194); also: nearly all actives have a fitted effect of over 55% in size
In short: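 Viability was measured as CellTiter-Glo luminescence in GeneBLAzer PPARg UAS-bla HEK293H cells. These cells had been exposed 17 h at 37 C to compounds together with rosiglitazone at 50 nM final, with the beta-lactamase readout taken in the same wells.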

[3] = qHTS assay for small molecule agonists of the antioxidant response element (ARE) signaling pathway - cell viability counter screen (AID 743203; calls by dose curve; also: nearly all actives have a fitted effect of over 55% in size)
In short: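 CellSensor ARE-bla HepG2 cells, 2,000 per well, rested 5 hrs at 37C/5% CO2, then exposed to compound in DMSO for 16 hrs; viability read as CellTiter-Glo luminescence after 30 min at room temperature, in the reporter wells.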

[4] = qHTS assay for small molecule activators of the heat shock response signaling pathway (AID 743210; active = well fitted activation curve with a large enough effect in the signal ratio in the repeat runs, with a control signal flat, not every such curve was filed as active; the % refers to the signal ratio;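 also: HeLa cells with beta-lactamase reporter driven by heat shock elements; series mostly up to about 63 µM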)
In short: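 HeLa HSE-bla cells, overnight plating; cpd in DMSO 5 h, 37 C; LiveBLAzer B/G FRET substrate 2.5 h RT; fluorescence intensity read.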

[5] = qHTS assay to identify small molecule agonists of the peroxisome proliferator-activated receptor delta (PPARd) signaling pathway - cell viability counter screen (AID 743211); also: nearly all actives have a fitted effect of over 55% in size
In short: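 Viability was measured as CellTiter-Glo luminescence (30 min, room temperature) in the same wells as the beta-lactamase readout. GeneBLAzer PPARd UAS-bla HEK293H cells received compound after 5 h plating and were incubated 17 h at 37 C.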

[6] = molecular target: Peroxisome proliferator-activated receptor delta (Homo sapiens) (UniProt Q03181); experiment: qHTS assay to identify small molecule agonists of the peroxisome proliferator-activated receptor delta (PPARd) signaling pathway (AID 743212; calls by dose curve)
In short: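 HEK293H PPARd-bla cells; 5 h preincubation 37 C/5% CO2; compound (DMSO) 37 C; LiveBLAzer B/G FRET substrate 2 h RT; fluorescence intensity.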

[7] = qHTS assay to identify small molecule antagonists of the peroxisome proliferator-activated receptor delta (PPARd) signaling pathway - cell viability counter screen (AID 743213); also: nearly all actives have a fitted effect of over 50% in size
In short: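 HEK293H cells with the PPARd UAS-bla reporter, co-treated 17 h at 37 C with compounds and L165041 (300 nM final), were lysed with CellTiter-Glo. Luminescence indicated viable cell content.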

[8] = molecular target: Peroxisome proliferator-activated receptor delta (Homo sapiens) (UniProt Q03181); experiment: qHTS assay to identify small molecule antagonists of the peroxisome proliferator-activated receptor delta (PPARd) signaling pathway (AID 743215; active = well fitted inhibition curve with a large enough effect in the signal ratio in the repeat runs, not every such curve was filed as active; the % refers to the signal ratio;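 also: cells stimulated with agonist L165041 at 300 nM final during compound exposure; series mostly up to about 62 µM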)
In short: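 PPARd UAS-bla HEK293H cells were pre-incubated 5 h at 37 C, then given test compounds in DMSO plus agonist L165041 (300 nM final). After 17 h at 37 C, beta-lactamase FRET substrate was added; fluorescence read after 2 h at room temperature.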

[9] = molecular target: Bile acid receptor (Homo sapiens) (UniProt Q96RI1); experiment: qHTS assay to identify small molecule agonists of the farnesoid-X-receptor (FXR) signaling pathway (AID 743220; active = well fitted activation curve with a large enough effect in the signal ratio in the repeat runs, not every such curve was filed as active; the % refers to the signal ratio)
In short: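 Beta-lactamase reporter under UAS control in GeneBLAzer FXR HEK 293T cells (5000/well) measured with LiveBLAzer FRET substrate after 2 h at room temperature. Compound exposure lasted 16 h at 37C.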

[10] = qHTS assay to identify small molecule antagonists of the farnesoid-X-receptor (FXR) signaling pathway - cell viability counter screen (AID 743221; active = well fitted cell-killing curve with a large enough effect in the repeat runs, not every such curve was filed as active; also: nearly all actives have a fitted effect of over 50% in size)
In short: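 Cytotoxicity counter screen run in the FXR-bla reporter wells: HEK 293T cells exposed to compound with 50 uM (final) chenodeoxycholic acid for 16 h, 37 C, then viability measured by CellTiter-Glo luminescence after 30 min, room temperature.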

[11] = molecular target: Vitamin D3 receptor (Homo sapiens) (UniProt P11473); experiment: qHTS assay to identify small molecule agonists of the vitamin D receptor (VDR) signaling pathway (AID 743222; calls by dose curve)
In short: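 VDR-bla cells were plated 4 h at 37C/5% CO2, then exposed to compounds in DMSO for 16 h. After LiveBLAzer B/G FRET substrate addition and 2 h at room temperature, beta-lactamase reporter fluorescence was read.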

[12] = molecular target: Vitamin D3 receptor (Homo sapiens) (UniProt P11473); experiment: qHTS assay to identify small molecule antagonists of the vitamin D receptor (VDR) signaling pathway (AID 743223; active = well fitted inhibition curve with a large enough effect in the signal ratio in the repeat runs, not every such curve was filed as active; the % refers to the signal ratio)
In short: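 Antagonist mode: compound added to VDR-bla cells alongside agonist 1alpha,25-dihydroxyvitamin D3 (3 nM final), incubation 16 h at 37C. Read-out is LiveBLAzer FRET fluorescence, 2 h at room temperature.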

[13] = qHTS assay to identify small molecule agonists of the vitamin D receptor (VDR) signaling pathway - cell viability counter screen (AID 743224); also: nearly all actives have a fitted effect of over 50% in size; also: potency is read from the fitted curve at half-maximal effect
In short: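 VDR-bla cells were preincubated 4 h at 37C/5% CO2, then exposed to compounds for 16 h. After the 2 h room-temperature bla FRET read, CellTiter-Glo was added to the same wells and luminescence read after 30 min.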

[14] = qHTS assay to identify small molecule that activate the aryl hydrocarbon receptor (AhR) signaling pathway - cell viability counter screen (AID 743086);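 also: HepG2 liver cells carrying the AhR DRE luciferase reporter; series mostly up to about 70 µM; nearly all actives have a fitted effect of over 45% in size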
In short: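 Cytotoxicity counter screen: CellTiter-Fluor signal (30 min, 37 C) in 4000 HepG2 cells/well carrying the DRE-luciferase reporter, following 24 h compound exposure at 37 C.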

[15] = molecular target: Peroxisome proliferator-activated receptor gamma (Homo sapiens) (UniProt P37231); experiment: qHTS assay to identify small molecule agonists of the peroxisome proliferator-activated receptor gamma (PPARg) signaling pathway (AID 743094; active = well fitted activation curve with a large enough effect in the signal ratio in the repeat runs, not every such curve was filed as active; the % refers to the signal ratio)
In short: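 GeneBLAzer PPARg UAS-bla HEK293H cells carrying a stably integrated beta-lactamase reporter were pre-incubated 5 h at 37C, then exposed to compounds in DMSO for 17 h at 37C; LiveBLAzer B/G FRET substrate was added for 1 h at room temperature and fluorescence read.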

[16] = molecular target: Peroxisome proliferator-activated receptor gamma (Homo sapiens) (UniProt P37231); experiment: qHTS assay to identify small molecule antagonists of the peroxisome proliferator-activated receptor gamma (PPARg) signaling pathway (AID 743191; calls by dose curve; also: series mostly up to about 63 µM; nearly all actives have a fitted effect of over 30% in size)
In short: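 Beta-lactamase reporter under UAS control in HEK293H PPARg-bla cells; compound treatment 17 h at 37C. Read-out: fluorescence intensity after 1 h room-temperature incubation with LiveBLAzer B/G FRET substrate.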

[17] = qHTS assay for small molecule agonists of the antioxidant response element (ARE) signaling pathway (AID 743202; active = well fitted activation curve with a large enough effect in the signal ratio in the repeat runs, not every such curve was filed as active; the % refers to the signal ratio)
In short: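 Quantitative high-throughput format in HepG2 cells bearing an integrated ARE-beta-lactamase reporter. Compound exposure lasted 16 h at 37 C, and fluorescence was read 2 h after adding LiveBLAzer B/G substrate at room temperature.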

[18] = qHTS assay for small molecule activators of the heat shock response signaling pathway - cell viability counter screen (AID 743209); also: nearly all actives have a fitted effect of over 50% in size
In short: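 CellSensor HSE-bla HeLa cells, plated overnight at 37 C/5% CO2, were exposed to compounds in DMSO for 5 h at 37 C. Viability was then read in the same wells by CellTiter-Glo luminescence after 30 min at room temperature.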

[19] = molecular target: Bile acid receptor (Homo sapiens) (UniProt Q96RI1); experiment: qHTS assay to identify small molecule antagonists of the farnesoid-X-receptor (FXR) signaling pathway (AID 743217; active = well fitted inhibition curve with a large enough effect in the signal ratio in the repeat runs, not every such curve was filed as active; the % refers to the signal ratio)
In short: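 FXR-UAS-bla HEK 293T cells pre-incubated 5 h at 37 °C, then exposed to compounds with chenodeoxycholic acid (50 uM final) for 16 h at 37 °C. Beta-lactamase reporter read by LiveBLAzer B/G FRET substrate fluorescence after 2 h at room temperature.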

[20] = qHTS assay to identify small molecule agonists of the farnesoid-X-receptor (FXR) signaling pathway - cell viability counter screen (AID 743218); also: nearly all actives have a fitted effect of over 45% in size
In short: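 FXR-UAS-bla HEK 293T cells, plated 5 h at 37 C, were exposed to compounds for 16 h at 37 C. CellTiter-Glo was then added to the same wells as the bla readout; luminescence read after 30 min at room temperature.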

Chain of Peroxisome proliferator-activated receptor gamma (Homo sapiens) (P37231 whole entry, looked up): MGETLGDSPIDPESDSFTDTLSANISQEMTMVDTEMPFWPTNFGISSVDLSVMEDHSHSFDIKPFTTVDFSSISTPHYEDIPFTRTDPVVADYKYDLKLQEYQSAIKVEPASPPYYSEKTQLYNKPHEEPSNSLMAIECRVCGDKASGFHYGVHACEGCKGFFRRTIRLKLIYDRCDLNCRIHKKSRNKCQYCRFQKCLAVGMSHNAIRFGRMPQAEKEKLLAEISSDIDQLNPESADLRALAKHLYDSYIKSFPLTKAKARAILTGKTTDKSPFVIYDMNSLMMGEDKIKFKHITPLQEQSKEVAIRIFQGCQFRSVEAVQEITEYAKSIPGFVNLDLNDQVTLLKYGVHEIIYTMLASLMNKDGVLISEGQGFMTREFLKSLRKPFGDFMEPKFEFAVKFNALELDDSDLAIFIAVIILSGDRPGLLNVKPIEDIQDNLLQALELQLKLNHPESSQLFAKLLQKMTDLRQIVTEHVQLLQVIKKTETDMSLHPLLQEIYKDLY
Chain of Bile acid receptor (Homo sapiens) (Q96RI1 whole entry, looked up): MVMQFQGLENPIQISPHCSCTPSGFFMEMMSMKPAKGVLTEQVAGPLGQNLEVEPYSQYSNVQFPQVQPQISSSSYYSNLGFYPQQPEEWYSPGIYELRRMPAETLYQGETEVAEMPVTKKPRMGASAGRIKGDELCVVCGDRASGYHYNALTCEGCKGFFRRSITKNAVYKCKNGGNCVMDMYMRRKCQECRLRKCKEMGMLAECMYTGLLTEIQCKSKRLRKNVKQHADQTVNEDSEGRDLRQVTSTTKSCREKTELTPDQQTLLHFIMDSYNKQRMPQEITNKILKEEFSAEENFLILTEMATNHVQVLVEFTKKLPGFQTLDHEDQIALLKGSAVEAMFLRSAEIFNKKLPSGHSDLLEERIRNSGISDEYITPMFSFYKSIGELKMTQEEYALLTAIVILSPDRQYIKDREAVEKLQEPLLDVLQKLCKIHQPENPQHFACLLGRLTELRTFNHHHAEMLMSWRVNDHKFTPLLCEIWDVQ
Chain of Vitamin D3 receptor (Homo sapiens) (P11473 whole entry, looked up): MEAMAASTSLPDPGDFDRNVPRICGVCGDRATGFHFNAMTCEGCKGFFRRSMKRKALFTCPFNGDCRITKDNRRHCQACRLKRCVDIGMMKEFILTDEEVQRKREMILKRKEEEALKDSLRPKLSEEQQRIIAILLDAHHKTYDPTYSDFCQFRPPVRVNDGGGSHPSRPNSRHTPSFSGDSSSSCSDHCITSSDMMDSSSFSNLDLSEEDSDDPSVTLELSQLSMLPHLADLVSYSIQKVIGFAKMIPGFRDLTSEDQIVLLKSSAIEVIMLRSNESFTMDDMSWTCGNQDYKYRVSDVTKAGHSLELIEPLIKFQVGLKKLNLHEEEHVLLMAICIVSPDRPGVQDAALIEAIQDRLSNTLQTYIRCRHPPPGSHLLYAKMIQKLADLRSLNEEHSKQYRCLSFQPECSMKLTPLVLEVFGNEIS
Chain of Peroxisome proliferator-activated receptor delta (Homo sapiens) (Q03181 whole entry, looked up): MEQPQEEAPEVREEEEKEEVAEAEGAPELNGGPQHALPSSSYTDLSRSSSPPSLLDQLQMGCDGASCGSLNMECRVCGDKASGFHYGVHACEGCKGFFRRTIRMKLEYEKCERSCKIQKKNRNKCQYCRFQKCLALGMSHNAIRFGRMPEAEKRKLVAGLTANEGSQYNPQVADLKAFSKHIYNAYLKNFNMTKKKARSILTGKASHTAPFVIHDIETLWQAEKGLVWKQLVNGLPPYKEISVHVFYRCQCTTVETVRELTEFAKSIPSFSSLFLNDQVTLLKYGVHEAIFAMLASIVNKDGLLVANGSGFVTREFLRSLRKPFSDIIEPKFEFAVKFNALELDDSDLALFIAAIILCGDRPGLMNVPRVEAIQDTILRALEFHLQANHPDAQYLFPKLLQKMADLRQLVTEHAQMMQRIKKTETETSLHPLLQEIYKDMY
Chain of Aryl hydrocarbon receptor (Homo sapiens) (P35869 whole entry, looked up): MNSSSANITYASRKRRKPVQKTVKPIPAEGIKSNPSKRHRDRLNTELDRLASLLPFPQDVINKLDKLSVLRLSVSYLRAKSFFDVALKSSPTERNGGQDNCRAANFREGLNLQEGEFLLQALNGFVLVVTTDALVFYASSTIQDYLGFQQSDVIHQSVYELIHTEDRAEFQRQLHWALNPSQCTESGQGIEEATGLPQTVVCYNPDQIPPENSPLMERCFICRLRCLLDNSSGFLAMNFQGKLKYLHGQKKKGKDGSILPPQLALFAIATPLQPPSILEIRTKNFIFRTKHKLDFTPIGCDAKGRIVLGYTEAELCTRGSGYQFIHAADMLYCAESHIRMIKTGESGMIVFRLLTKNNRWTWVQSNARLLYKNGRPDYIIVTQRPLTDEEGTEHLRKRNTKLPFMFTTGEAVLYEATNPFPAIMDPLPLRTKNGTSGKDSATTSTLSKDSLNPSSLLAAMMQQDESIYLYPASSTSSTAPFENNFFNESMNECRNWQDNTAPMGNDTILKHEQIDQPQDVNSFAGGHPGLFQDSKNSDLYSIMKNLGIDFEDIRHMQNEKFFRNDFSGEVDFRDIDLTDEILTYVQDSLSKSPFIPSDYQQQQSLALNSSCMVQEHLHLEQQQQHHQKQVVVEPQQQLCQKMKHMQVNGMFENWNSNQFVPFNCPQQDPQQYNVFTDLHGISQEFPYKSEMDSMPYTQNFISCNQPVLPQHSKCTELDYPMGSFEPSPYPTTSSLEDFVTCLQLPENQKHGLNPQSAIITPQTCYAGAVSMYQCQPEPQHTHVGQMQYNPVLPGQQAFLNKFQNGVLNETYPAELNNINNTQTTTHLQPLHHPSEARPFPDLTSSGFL

Structure (SMILES)	Potency [1]	Potency [2]	Potency [3]	Potency [4]	Potency [5]	Potency [6]	Potency [7]	Potency [8]	Potency [9]	Potency [10]	outcome [11]	outcome [12]	Potency [13]	Potency [14]	Potency [15]	Potency [16]	Potency [17]	Potency [18]	Potency [19]	Potency [20]
CCOc1cc(N)c(Cl)cc1C(=O)NCC1CN(Cc2ccc(F)cc2)CCO1 (stereo unspecified)	0.266 µM (active)	inactive	inactive	inactive	inactive	inactive	inactive	inactive	inactive	inactive	inactive	inactive	inactive							
CC(=O)Nc1ccc(N)cc1		inactive			inactive	inactive	inactive	inactive	inactive	inactive	inactive		inactive	inactive	inactive	inactive	inactive	inactive	inactive	inactive
O=C(O)c1cccc(O)c1	inactive	inactive		inactive	inactive				inactive	inactive			inactive		inactive	inactive	inactive	inactive	inactive	inactive
CC(C)(C)C(=O)O		inactive	inactive	inactive	inactive	inactive	inactive	inactive	inactive	inactive	inactive	inactive	inactive	inactive	inactive	inactive		inactive	inactive	inactive
OCC1CC=CCC1 (stereo unspecified)	inactive	inactive	inactive		inactive	inactive	inactive			inactive	inactive	inactive	inactive		inactive		inactive	inactive		
O=C1NCCN1	inactive	inactive	inactive		inactive	inactive	inactive	inactive	inactive	inactive	inactive	inactive	inactive		inactive		inactive	inactive	inactive	inactive
CC1=NN(c2ccc(C(=O)O)cc2)C(=O)C1		inactive	inactive		inactive	inactive	inactive			inactive	inactive		inactive	inactive	inactive	inactive	inactive	inactive		inactive
Cc1cc(C(=C2C=CC(=Nc3ccc(S(=O)(=O)O)cc3S(=O)(=O)O)C=C2)c2ccc(Nc3ccc(S(=O)(=O)O)cc3)cc2)ccc1N	inactive	inactive		inactive	inactive		inactive			inactive	inactive	inactive	inactive		inactive	inactive	inactive	inactive		
CCC(C)(C)C1CCC(O)CC1 (stereo unspecified)	inactive	inactive	inactive		inactive	inactive	inactive			inactive	inactive		inactive		inactive		inactive	inactive		inactive
CC1(C)C(=O)N(Br)C(=O)N1Cl	inactive	inactive	inactive		inactive	inactive	inactive	inactive		inactive	inactive	inactive	inactive			inactive		inactive		inactive
CCCOCCOCCO		inactive	inactive	inactive	inactive	inactive	inactive	inactive		inactive			inactive	inactive	inactive	inactive	inactive	inactive		inactive
CCc1cccc(N(C)C(N)=Nc2cccc3ccccc23)c1	inactive	inactive	inactive	inactive	inactive		inactive			inactive	inactive	inactive						inactive		inactive
Cc1ccc(S(=O)(=O)NC2CCCCC2)cc1	inactive	inactive			inactive	inactive	inactive	inactive	inactive	inactive			inactive		inactive		inactive	inactive	inactive	inactive
CCCCCC=CCC=CCCCCCCCC(=O)OCC	inactive	inactive	inactive						inactive	inactive	inactive	inactive	29.8 µM (active)		inactive				inactive	inactive
CSc1ccc(Oc2ccc(S(N)(=O)=O)cc2CN(C)C)cc1C	inactive	inactive	inactive				inactive		inactive		inactive				inactive			inactive		
CCC(Cc1ccccc1)(C(=O)c1ccc(N2CCOCC2)cc1)N(C)C (stereo unspecified)	inactive	inactive	inactive	inactive	inactive	inactive	inactive		inactive	inactive	inactive				inactive			inactive		
CCCCN(CCCC)CCCOC(=O)c1ccc(N)cc1	inactive	inactive			inactive		inactive			inactive			inactive		inactive	inactive	inactive	inactive	inactive	inactive
CCCCCCCC/C=C\CCCCCCCC(=O)OC	inactive	inactive		inactive	inactive	inactive	inactive			inactive	inactive	inactive	inactive		inactive	inactive	inactive	inactive		

From PubChem BioAssay (Tox21)
